Results filed as inconclusive are left out. Activity calls are given as the source filed them. Unless noted, calls follow the shape of the full dose curve.

Assay [1] in a line: Nuclear factor erythroid 2-related factor 2/antioxidant responsive element (Nrf2/ARE) small molecule agonists: qHTS cell viability counter screen in human keratinocytes (AID 1919968; active = well fitted curve in the direction sought with a large enough effect in the repeat runs; an effect the other way counts as inactive or inconclusive; also: nearly all actives have a fitted effect of over 55% in size; also: potency is read from the fitted curve at half-maximal effect). An outline of the steps:
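HaCaT ARE reporter line, 1,500 cells/well; 5 h settle, 37 C/5% CO2; cpd in DMSO pinned; 23 h exposure; CellTiter-Fluor, 1 h; fluorescence.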
(In general: qHTS replaces the single test concentration by a dilution series.)

A short description of assay [2]: Nuclear factor erythroid 2-related factor 2/antioxidant responsive element (Nrf2/ARE) small molecule agonists: luciferase reporter gene qHTS assay in human keratinocytes (AID 1919969; also: nearly all actives have a fitted effect of over 35% in size). (In general: A reporter such as luciferase makes a cellular process visible.)
Assay [3] concerns the target Gonadotropin-releasing hormone receptor (Homo sapiens) (UniProt P30968). The experiment in a line: Human gonadotropin-releasing hormone receptor (GnRHR) small molecule agonists, calcium flux assay in GnRHR-HEK293 cells (AID 1920063). Also: nearly all actives have a fitted effect of over 35% in size. Also: potency is read from the fitted curve at half-maximal effect. An outline of the steps: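 GnRHR-HEK293, 1500 cells/well, 18 h 37 C/5% CO2; Ca dye 1 h 37 C; cpd pinned (DMSO), agonist mode; kinetic FL 480/540, 3 min, 1 s reads; 15 conc, n=3.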

In assay [4] the target is KiSS-1 receptor (Homo sapiens) (UniProt Q969F8). The experiment in a line: Human kisspeptin (KISS1R) small molecule agonists, calcium flux assay in KISS1R-HEK293 cells (AID 1920064; active = well fitted curve in the direction sought with a large enough effect in the repeat runs; an effect the other way counts as inactive or inconclusive). An outline of the steps: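 Stable human KISS1R HEK293 line; 18 h plating, 37 C/5% CO2; calcium dye 1 h 37 C; compound pin transfer; kinetic fluorescence Ex/Em 480/540, 3 min.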
Chain of KiSS-1 receptor (Homo sapiens) (Q969F8 whole entry, looked up): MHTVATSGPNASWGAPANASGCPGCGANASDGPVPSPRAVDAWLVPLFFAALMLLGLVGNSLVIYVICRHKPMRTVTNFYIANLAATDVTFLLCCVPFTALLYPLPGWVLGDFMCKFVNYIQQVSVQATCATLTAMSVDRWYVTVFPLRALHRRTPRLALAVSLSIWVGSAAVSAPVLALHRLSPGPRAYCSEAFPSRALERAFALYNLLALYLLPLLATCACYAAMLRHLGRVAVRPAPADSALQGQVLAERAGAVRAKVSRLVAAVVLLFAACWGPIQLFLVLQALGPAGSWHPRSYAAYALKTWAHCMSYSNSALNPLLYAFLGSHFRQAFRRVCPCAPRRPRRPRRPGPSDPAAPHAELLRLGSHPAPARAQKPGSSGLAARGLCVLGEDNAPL
(In general: Calcium assays in cells follow changes in intracellular calcium, usually with a dye or a luminescent sensor.)

Assay [5] can be described thus: G protein-coupled receptor (GPCR) small molecule agonists, calcium flux assay: HEK293 wild type cell line counter screen (AID 1920065). An outline of the steps:
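Kinetic fluorescence at Ex/Em 480/540, recorded every second over 3 min, served as the read-out after compound addition. Each compound was tested at 15 concentrations in triplicate on cells pre-loaded with calcium dye for 1 h.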

Assay [6] in a line: p53 small molecule agonists, cell-based qHTS assay with rat liver microsomes (AID 1963578). Also: potency is read from the fitted curve at half-maximal effect. In a few lines:
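Metabolic activation is supplied by rat liver microsomes with NADPH (each 0.5 mg/mL final). p53RE-bla cells incubate with compound 16 h at 37 C; reporter activity is measured by LiveBLAzer fluorescence.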

Assay [7] can be described thus: p53 small molecule agonists, cell-based qHTS assay with human liver microsomes: qHTS cell viability counter screen (AID 1963579). Also: nearly all actives have a fitted effect of over 45% in size. Also: potency is read from the fitted curve at half-maximal effect. In a few lines: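 After the 460/530 nm beta-lactamase read, CellTiter-Glo was added to the same wells and luminescence measured after 30 min at room temperature, giving viability of p53RE-bla cells treated 16 h with compounds plus microsomes and NADPH.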

Assay [8] in a line: p53 small molecule agonists, cell-based qHTS assay with rat liver microsomes: qHTS cell viability counter screen (AID 1963580). Also: nearly all actives have a fitted effect of over 45% in size. In a few lines:
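HCT-116 p53RE-bla, 4,000 cells/well, 5 h pre-incubation; cpd + rat liver microsomes 0.5 mg/mL + NADPH 0.5 mg/mL (final); 16 h, 37 C; CellTiter-Glo, 30 min RT; luminescence.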

A short description of assay [9]: p53 small molecule agonists, cell-based qHTS assay: qHTS cell viability counter screen (AID 1963581). Also: nearly all actives have a fitted effect of over 45% in size. In a few lines: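 HCT-116 p53RE-bla cells, 4,000/well, plated 5 h before compound pin transfer; 16 h at 37 C; bla substrate 2 h RT; then CellTiter-Glo, 30 min RT, luminescence.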
The target of assay [10] is 5-hydroxytryptamine receptor 2A (Homo sapiens) (UniProt P28223). The experiment in a line: 5-hydroxytryptamine receptor 2A (HTR2A) small molecule agonists, cell-based qHTS assay (AID 1963587). Also: nearly all actives have a fitted effect of over 30% in size. An outline of the steps:
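Kinetic calcium-flux fluorescence (2 min, 1 sec intervals) after compound addition in agonist mode. HTR2A-CHO cells were cultured 18 h, then dye-loaded 1 h at 37 C.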

Assay [11] deals with Muscarinic acetylcholine receptor M1 (Homo sapiens) (UniProt P11229). Put plainly: Cholinergic receptor muscarinic 1 (CHRM1) small molecule agonists, cell-based qHTS assay (AID 1963589). Also: nearly all actives have a fitted effect of over 35% in size. An outline of the steps:
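Human M1 in stable CHO line; 18 h plating, 1 h dye load 37 C; cpd added (agonist mode); Ca2+ fluorescence kinetic read, 1 s intervals; 15 conc, 3 runs.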

Assay [12] can be described thus: cAMP Responsive Elements (CRE) small molecule agonists, cell-based qHTS assay (AID 1963590). An outline of the steps:
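HEK 293T CRE-bla, 2,000 cells/well, 18 h preincubation 37 C/5% CO2; cpds (DMSO) pinned, 3 h; LiveBLAzer B/G FRET substrate, 2 h RT.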

Assay [13] in a line: cAMP Responsive Elements (CRE) small molecule antagonists, cell-based qHTS assay (AID 1963591; active = well fitted inhibition curve with a large enough effect in the signal ratio in the repeat runs, not every such curve was filed as active; the % refers to the signal ratio). An outline of the steps:
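Beta-lactamase reporter read by FRET substrate (LiveBLAzer B/G) after 2 h at room temperature. CRE-bla HEK293T cells had received compound plus 0.25 uM (final) NKH477 for 3 h at 37 °C.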

Assay [14] addresses Beta-2 adrenergic receptor (Homo sapiens) (UniProt P07550). Put plainly: Adrenergic beta2 receptor (ADRB2) small molecule antagonists, cell-based qHTS assay (AID 1963592). Also: series mostly up to about 92 µM; nearly all actives have a fitted effect of over 50% in size. In a few lines:
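Cells (CHO, stable ADRB2 overexpression) incubated 18-20hr at 37C; compounds added from DMSO; agonist mix (1nM isoproterenol, 100uM IBMX, 25uM Ro-20-1724) added; 0.5hr RT; d2-cAMP and anti-cAMP-cryptate added; 1hr RT; 665/615 nm read.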

Assay [15] has as its target D(2) dopamine receptor (Homo sapiens) (UniProt P14416). Put plainly: Dopamine D2 receptor (DRD2) small molecule agonists, cell-based qHTS assay (AID 1963594). Also: nearly all actives have a fitted effect of over 35% in size. An outline of the steps:
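cAMP accumulation in DRD2-HEK293 cells measured by HTRF after 1 h detection; compounds added 10 min before NKH477 (200nM […]) forskolin-analogue stimulation, 30 min at room temperature, with Ro20-1724 present at 0.1 mM final.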

Assay [16] has the same target. The experiment in a line: Dopamine D2 receptor (DRD2) small molecule antagonists, cell-based qHTS assay (AID 1963595; active = well fitted inhibition curve with a large enough effect in the signal ratio in the repeat runs, with a control signal flat; the % refers to the signal ratio). In a few lines:
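DRD2-HEK293; 0.1 mM Ro20-1724; cpd 10 min RT; NKH477 200 nM + quinpirole 12 nM, 30 min RT; HTRF cAMP (cAMP-d2/anti-cAMP cryptate), 665/620 nm ratio after 1 h.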

Assay [17] can be described thus: p53 small molecule agonists, cell-based qHTS assay (AID 1963582; active = well fitted activation curve with a large enough effect in the signal ratio in the repeat runs, not every such curve was filed as active; the % refers to the signal ratio). In a few lines:
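Reporter line: p53RE-bla. Pre-incubation 5 h, 37 C, 5% CO2; compound (DMSO, pin tool) 16 h, 37 C; B/G FRET substrate 2 h RT; fluorescence intensity read.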

Assay [18] has as its target Beta-2 adrenergic receptor (Homo sapiens) (UniProt P07550). The experiment in a line: Adrenergic beta2 receptor (ADRB2) small molecule agonists, cell-based qHTS assay (AID 1963593).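 Also: CHO cells stably overexpressing human ADRB2.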 In a few lines: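 CHO cells stably over-expressing ADRB2 were plated overnight at 37C, then dosed with compounds plus a stimulation mix containing 100uM IBMX and 25uM Ro-20-1724 for 0.5hr at room temperature. cAMP was measured by HTRF competition, 1hr.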

Assay [19] addresses 5-hydroxytryptamine receptor 2A (Homo sapiens) (UniProt P28223). The experiment in a line: 5-hydroxytryptamine receptor 2A (HTR2A) small molecule antagonists, cell-based qHTS assay (AID 1963586). Also: nearly all actives have a fitted effect of over 45% in size. Also: potency is read from the fitted curve at half-maximal effect. In a few lines: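 Antagonist-mode intracellular calcium assay: DOI (4 nM) added after 5 min compound pre-incubation at room temperature to dye-loaded HTR2A-CHO cells. Fluorescence followed for 3 min, sampled every second.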

The target of assay [20] is Muscarinic acetylcholine receptor M1 (Homo sapiens) (UniProt P11229). Put plainly: Cholinergic receptor muscarinic 1 (CHRM1) small molecule antagonists, cell-based qHTS assay (AID 1963588). Also: nearly all actives have a fitted effect of over 40% in size. An outline of the steps: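 CHRM1-CHO calcium-flux assay, antagonist mode. Cells were seeded 18 h, dye-loaded 1 h at 37 C and given compound for 5 min at RT, then acetylcholine was added at 50nM. FDSS fluorescence was read 3 min; 15 concentrations, three runs.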
Chain of Muscarinic acetylcholine receptor M1 (Homo sapiens) (P11229 whole entry, looked up): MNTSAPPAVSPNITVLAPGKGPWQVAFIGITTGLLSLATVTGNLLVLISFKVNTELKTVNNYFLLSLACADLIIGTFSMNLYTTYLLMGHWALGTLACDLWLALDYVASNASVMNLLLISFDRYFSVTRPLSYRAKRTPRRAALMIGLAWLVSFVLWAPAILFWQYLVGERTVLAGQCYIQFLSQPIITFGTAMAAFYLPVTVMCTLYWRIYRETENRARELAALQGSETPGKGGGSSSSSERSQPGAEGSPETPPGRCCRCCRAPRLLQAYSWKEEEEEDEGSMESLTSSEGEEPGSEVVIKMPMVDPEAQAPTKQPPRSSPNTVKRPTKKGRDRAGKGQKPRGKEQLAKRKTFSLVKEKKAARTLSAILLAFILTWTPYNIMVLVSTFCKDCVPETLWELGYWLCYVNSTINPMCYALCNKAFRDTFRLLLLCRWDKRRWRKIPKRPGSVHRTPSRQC

Chain of D(2) dopamine receptor (Homo sapiens) (P14416 whole entry, looked up): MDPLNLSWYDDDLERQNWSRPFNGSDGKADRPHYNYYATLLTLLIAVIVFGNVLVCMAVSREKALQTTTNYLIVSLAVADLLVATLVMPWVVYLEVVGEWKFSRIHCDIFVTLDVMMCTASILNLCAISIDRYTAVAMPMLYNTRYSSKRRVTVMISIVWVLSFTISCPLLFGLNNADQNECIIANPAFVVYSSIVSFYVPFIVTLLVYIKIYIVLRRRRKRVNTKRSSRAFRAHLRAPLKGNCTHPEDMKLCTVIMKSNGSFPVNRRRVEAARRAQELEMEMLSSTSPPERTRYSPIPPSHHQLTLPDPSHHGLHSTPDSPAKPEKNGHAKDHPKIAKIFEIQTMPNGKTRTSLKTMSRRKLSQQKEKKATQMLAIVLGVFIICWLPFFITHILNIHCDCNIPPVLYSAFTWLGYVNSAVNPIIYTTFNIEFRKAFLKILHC
Chain of 5-hydroxytryptamine receptor 2A (Homo sapiens) (P28223 whole entry, looked up): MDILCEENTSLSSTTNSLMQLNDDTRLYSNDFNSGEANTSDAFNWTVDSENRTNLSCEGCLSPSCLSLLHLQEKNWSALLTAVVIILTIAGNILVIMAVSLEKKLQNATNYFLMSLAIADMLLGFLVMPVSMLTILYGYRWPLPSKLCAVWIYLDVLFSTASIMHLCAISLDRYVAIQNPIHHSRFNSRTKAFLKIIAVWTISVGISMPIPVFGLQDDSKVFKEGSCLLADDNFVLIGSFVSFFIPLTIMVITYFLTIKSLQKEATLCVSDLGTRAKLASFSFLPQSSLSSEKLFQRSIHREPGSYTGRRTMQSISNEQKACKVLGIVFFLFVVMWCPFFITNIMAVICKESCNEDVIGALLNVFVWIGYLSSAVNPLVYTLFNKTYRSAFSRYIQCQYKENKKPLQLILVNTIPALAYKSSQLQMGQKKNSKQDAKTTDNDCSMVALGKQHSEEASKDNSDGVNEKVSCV
Chain of Gonadotropin-releasing hormone receptor (Homo sapiens) (P30968 whole entry, looked up): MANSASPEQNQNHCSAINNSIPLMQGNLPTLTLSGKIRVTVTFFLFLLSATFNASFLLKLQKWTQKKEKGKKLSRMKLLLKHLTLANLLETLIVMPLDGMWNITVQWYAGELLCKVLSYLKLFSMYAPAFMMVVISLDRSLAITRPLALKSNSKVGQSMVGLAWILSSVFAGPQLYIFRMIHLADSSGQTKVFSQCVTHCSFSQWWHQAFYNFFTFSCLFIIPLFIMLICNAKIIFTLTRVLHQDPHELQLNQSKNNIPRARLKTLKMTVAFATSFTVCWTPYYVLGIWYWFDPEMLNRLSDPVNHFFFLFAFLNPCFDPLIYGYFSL
Chain of Beta-2 adrenergic receptor (Homo sapiens) (P07550 whole entry, looked up): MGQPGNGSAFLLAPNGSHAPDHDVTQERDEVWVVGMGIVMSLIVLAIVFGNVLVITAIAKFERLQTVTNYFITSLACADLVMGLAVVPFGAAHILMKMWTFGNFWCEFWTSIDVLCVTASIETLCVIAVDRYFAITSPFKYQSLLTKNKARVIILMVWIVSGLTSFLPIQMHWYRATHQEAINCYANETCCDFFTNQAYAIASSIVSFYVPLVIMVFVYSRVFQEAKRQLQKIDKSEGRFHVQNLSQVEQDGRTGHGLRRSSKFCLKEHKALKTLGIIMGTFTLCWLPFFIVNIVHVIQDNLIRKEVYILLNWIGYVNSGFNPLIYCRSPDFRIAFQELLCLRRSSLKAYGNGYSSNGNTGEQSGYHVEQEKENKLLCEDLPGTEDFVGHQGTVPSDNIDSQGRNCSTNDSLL

With `CN(C)c1ccc(C2(c3ccc(N(C)C)cc3)OC(=O)c3cc(N(C)C)ccc32)cc1`, the Potency result in assay [1], in assay [2], in [3], in assay [4], in [5] and in [6] was “inactive” each time. The Potency entry in assay [8], in [9], in [10], in assay [11], in [12] and in assay [13] was “inactive” each time. The Potency result in assay [14], in assay [15] and in assay [16] was “inactive” throughout. Further, the Potency in assay [7] was 18.2 µM (active).

Take `C[N+](C)(C)CCOC(N)=O`: the Potency entry in assay [1], in [2], in [4], in assay [5], in assay [6] and in [8] was “inactive” throughout. In addition, the Potency entry in assay [9], in assay [17], in [12], in assay [13], in assay [14] and in [18] was “inactive” throughout. For the same compound, the Potency entry in assay [15] and in [16] was “inactive” in each case. In [3], the Potency is 2.39 µM (active).

For the compound `CCc1ncc(C)[nH]1`, the Potency result in assay [1], in assay [2], in assay [3], in assay [4], in assay [5] and in assay [6] was “inactive” throughout. Besides, the Potency entry in assay [7], in assay [9], in assay [17], in [19], in [20] and in [11] was “inactive” throughout. The Potency result in assay [12], in assay [14], in assay [18], in assay [15] and in assay [16] was “inactive” in each case.

In the case of `CCOC(=O)C1=C(C)NC(C)=C(C(=O)OCC)C1c1ccccc1/C=C/C(=O)OC(C)(C)C`, the Potency in assay [1] is 18.8 µM (active); in assay [6], 19.9 µM (active). Also, the Potency result in assay [2], in assay [3], in assay [4], in [5], in [7] and in [8] was “inactive” each time. For the same compound, the Potency entry in assay [14], in [15] and in [16] was “inactive” in each case.

With `CCO[Si](CCCS)(OCC)OCC`, the Potency entry in assay [1], in [2], in assay [3], in assay [4], in [5] and in [6] was “inactive” in each case. In addition, the Potency entry in assay [8], in assay [9], in assay [17], in [19], in assay [10] and in [20] was “inactive” in each case. Further, the Potency result in assay [11], in assay [12], in assay [13], in assay [14], in [18] and in [15] was “inactive” in each case. The Potency entry in assay [16] is “inactive”.

Regarding `CC(=O)OC(C(=O)c1ccccc1)c1ccccc1` (stereo unspecified), the Potency result in assay [1], in assay [2], in [3], in [4], in [5] and in assay [6] was “inactive” in each case. Also, the Potency entry in assay [7], in assay [8], in [17], in [10], in [11] and in assay [12] was “inactive” in each case. For the same compound, the Potency entry in [13], in assay [14], in assay [15] and in assay [16] was “inactive” in each case. Besides, the Potency in [19] was 0.0011 µM (active).

On to `CCCCNC(=O)NCCCC`, for which the Potency entry in assay [1], in [2], in assay [3], in assay [4], in [5] and in [6] was “inactive” in each case. For the same compound, the Potency result in assay [7], in assay [9], in assay [17], in assay [19], in assay [10] and in assay [20] was “inactive” throughout. Also, the Potency entry in assay [11], in assay [12], in assay [13], in assay [14], in [18] and in assay [15] was “inactive” each time.

Turning to `Nc1nc(F)nc2c1ncn2[C@@H]1O[C@H](CO)[C@@H](O)[C@@H]1O`, the Potency result in assay [1], in assay [2], in [3], in [4], in assay [5] and in assay [6] was “inactive” each time. Also, the Potency entry in assay [7], in assay [9], in assay [12], in assay [13], in assay [14] and in assay [18] was “inactive” throughout. The Potency result in [15] is “inactive”.

(Values after PubChem BioAssay (Tox21).)
